The values below come from PubChem BioAssay (NCATS).

Inconclusive results are not listed. A call without a number means that no potency is given here. The source made the active and inactive calls. The call rests on the fitted dose curve; in most records, active means well fitted inhibition curve with a large enough effect; inconclusive means small, poorly fitted or top-dose-only effect; inactive means flat fitted curve, though single readings scatter.
Potency means the concentration at half of the fitted maximal effect.

The test is described as follows: qHTS for Inhibitors of Plasmodium falciparum (HB3) proliferation (AID 504318). Further: nearly all actives have a fitted effect of over 60% in size. The conditions noted are these: P. falciparum HB3 in erythrocytes, SYBR Green DNA, 72 h; series mostly up to 7.21 µM. An excerpt: Plasmodium falciparum is a virulent malarial parasite that kills 1-2 million people worldwide each year. Malaria not only inflicts tremendous suffering and morbidity on the human population, but has dramatically influenced the course of civilization with profound sociological and economic implications (Shah, S. 2010). Transmitted by mosquitoes, the sporozoite form of the parasite enters the blood stream to infect hepatocytes, where they become merozoites that infect red blood cells (erythrocytes). Within erythrocytes, merozoites begin a […] cycle of growth and division, after which the parasite is released to infect new red blood cells. Gametocytes, which form within erythrocytes as well, circulate in the bloodstream and are ingested by the mosquito, thereby completing the life cycle (see CDC website). To profile malarial lines for differential chemical responses and to identify inhibitors of malarial growth, an assay that measures P. falciparum growth and replication within erythrocytes was employed. This assay uses a DNA binding fluorescent dye (SYBR Green) to detect parasite DNA following cell lysis. Because mature erythrocytes lack DNA, only Plasmodium-derived DNA is detected. The P. falciparum line cp250, derived from a malarial isolate from Cambodia, (Mu, J., et al. 2010) was added to the panel of lines, Dd2, HB3, 7G8 and GB4 in this study. Laboratory of Assay Development and Screening Technology [ADST] and NIH Chemical Genomics Center [NCGC] Boston University, Chemistry Department, Center for Chemical Methodology and Library Development [CMLD-BU] NIH National Institute of Allergy and Infectious Diseases [NIAID]
ADST Assay Protocol Summary: The 1536-well SYBR Green viability assay was based on the method of Bennett et al (2004) and described previously in 1536-well format (Yuan J., et al. 2009). For screening 3 ul culture medium was dispensed into 1536 well black clear bottom plates (Aurora Biotechnologies) using a Multidrop Combi (Thermo Fisher Scientific Inc.), 23 nL compounds in DMSO were added by a pin transfer (Cleveland, P.H. and Koutz, P.J, 2005) using a pin tool-based delivery system (Kalypsys), and 5 ul of erythrocytes infected with P. falciparum one of five lines (cp250, Dd2, HB3, 7G8 or GB4, 0.3% parasitemia, 2.5% hematocrit final concentration) were added. The plates were incubated at 37C in a humidified incubator in 5% CO2 for 72 h, and 2 ul lysis buffer (20 mM Tris HCl, 10 mM EDTA, 0.16% saponin, 1.6% triton X, 10X SYBR Green I (supplied as 10,000X final concentration by Invitrogen) was added to each well. The plates were mixed for 25 sec with gentle shaking and incubated overnight at room temperature in the dark. The following morning, fluorescence intensity at 485(14) nm excitation and 535(25) nm emission wavelengths was measured on an EnVision (Perkin Elmer) plate reader. Plate reads were normalized relative to the control inhibitor (0.29 uM artemisinin) and vehicle (DMSO) wells present on each plate and then corrected by an algorithm using vehicle-only control plates at the beginning and end of the compound plate stack. References Shah, S. (2010). The Fever: how malaria has ruled humankind for 500,000 years. New York, Sarah Crichton Books. CDC web site, http://www.cdc.gov/malaria/about/biology/index.html Mu, J., Myers, R.A., Jiang, H., Liu, S., Ricklefs, S., Waisberg, M., Chotivanich, K., Wilairatana, P., Krudsood, S., White, N.J., et Plasmodium falciparum genome-wide scans for positive selection, recombination hot spots and resistance to antimalarial drugs Nature Genetics 2010, 42, pp 268-271 Bennett TN, Paguio, M., Gligorijevic, B., Seudieu, C., Kosar, A. D., Davidson, E., and Roepe, P. D. Novel, rapid, and inexpensive cell-based quantification of antimalarial drug efficacy Antimicrobial Agents Chemother. 2004, 48(5): pp 1807-10 Yuan J, Johnson RL, Huang RL, Wichterman J, Jiang HY, Hayton K, Fidock DA, Wellems TE, Inglese J, Austin CP, Su XZ. […]
In general terms: qHTS replaces the single test concentration by a dilution series.
For `CC12C=C(C=Cc3ccc(Br)cc3)C(C)(C1)[C@H](c1ccc(Br)cc1)CC2=O` (stereo not given in full), the Potency is 1690 nM (active).
As for `C=CCOC(=O)C(C(C)=O)[C@@H](NC(=O)OC)c1cccc(F)c1` (stereo not given in full), the entry is “inactive”.
As for `COc1cccc(CO[C@H]2C=C[C@@H](c3ccccc3)O[C@H]2CBr)c1`, the entry is “inactive”.
As to `CC(C)[C@@H](OCc1ccccc1)[C@H](C)CON=C1[C@H]2CCn3c(=O)n(-c4ccccc4)c(=O)n3[C@@H]2[C@H](O)[C@@H]2O[C@H]12`, the Potency entry was “inactive”.
Take `COC(=O)C1=C(C(=O)OC)[C@@H]2Nc3ccccc3[C@@]23C[C@@H](C(=O)OC)N(C(=O)NCCBr)C3=N1`: the Potency result is “inactive”.
As for `COC(=O)[C@H](COC(C)(C)C)NC(=O)O[C@@H]1C(=O)c2cc(OC)ccc2O[C@H]1c1cccc(OC)c1`, the entry is “inactive”.
As for `C=CCOC(=O)NC(CC(=Nc1ccc(OC)cc1)C(=O)OC)c1ccccc1` (stereo not given), the entry is “inactive”; as for `COc1ccc(O[C@H]2C=C[C@@H](c3ccccc3)O[C@H]2CON=C(C)CCN2CCCc3nc(C)c(C)cc32)cc1`, 3290 nM (active).
For `C[C@H]1COc2c(N3CCN(C)CC3)c(F)cc3c(=O)c(C(=O)NCc4ccco4)cn1c23`, the Potency result was “inactive”.
For `C[C@@H]1CC[C@H]2C(=O)O[C@@H](COc3ccc(C(C)(C)C)cc3)CN2[C@@H]1c1ccc(Br)cc1`, the Potency was 1690 nM (active).
As to `O=C1c2ccccc2C(=O)N1CCCC[C@]12Cc3c(ccc4ccccc34)[C@H](O1)c1c(cc(-c3ccccc3)oc1=O)O2`, the Potency was 536 nM (active).
As for `CCOC(=O)CN1C(=O)NC(c2ccc(Br)cc2)C(C(=O)OC)=C1C` (stereo not given), the entry is “inactive”; as for `CCCCC1=CC2=C(c3ccco3)C(=O)C(C)(OC(=O)c3ccc(OC)cc3)C(=O)C2=CN1Cc1ccco1` (stereo not given), “inactive”; as for `COC(=O)CCCC1=CC2=CC(=O)C(C)(OC(=O)c3cccs3)C(=O)C2=CN1Cc1ccco1` (stereo not given), “inactive”.
The same measure for `COCC=CC1=CC2=CC(=O)C(C)(OC(=O)c3cnc4ccccc4n3)C(=O)C2=CN1Cc1ccc(OC)cc1` (stereo not given): “inactive”; for `CCCCC1=CC2=C(c3ccco3)C(=O)C(C)(OC(=O)c3ccc(OC)cc3)C(=O)C2=CN1Cc1ccc2c(c1)OCO2` (stereo not given): “inactive”.
As for `COC[C@H]1O[C@@H](c2c(OC)cc(OC)cc2OC)[C@H](OC)[C@@H](OC)[C@H]1OC`, the entry is “inactive”; as for `COC(=O)CCCC1=CC2=CC(=O)C(C)(OC(=O)c3cccs3)C(=O)C2=CN1C1CC1` (stereo not given), “inactive”.
As for `CC(Nc1oc(-c2ccccc2)nc1-c1cccc2ccccc12)c1ccccc1` (stereo not given), the Potency entry was “inactive”.
In the case of `COC(=O)C1=C(C(=O)OC)[C@@H]2N(Cc3ccccc3)c3ccccc3[C@@]23C[C@@H](C(=O)OC)N(C(=O)Nc2ccccc2F)C3=N1`, the Potency entry was “inactive”.
`CCc1cc2c(nc1CC)CCN(CCC(C)=NOC[C@@H](O)[C@H]1O[C@@H]3OC(C)(C)O[C@H]3[C@@H]1O)C2`: the Potency was 2940 nM (active).
For `O=C1OC2(CCCCC2)CC2=C1[C@H]1O[C@](c3ccsc3)(Cc3ccccc31)O2`, the Potency entry is “inactive”.
On to `C[C@@H]1C=CCCO[C@]12C(=O)N(Cc1ccccc1C(F)(F)F)c1ccccc12`, for which the Potency result was “inactive”.
As to `CC=COC(=O)N[C@@H](c1cccc(C)c1)[C@]1(C(=O)OCC)CCCC1=O`, the Potency result was “inactive”.
As for `C=CCC(Nc1ccc(OC)cc1)(C(=O)OCC)c1ccccc1` (stereo not given), the Potency entry is “inactive”.
Consider `COC(=O)C1=C(C(=O)OC)[C@@H]2N(C)c3ccccc3[C@@]23C[C@@H](C(=O)OC)N(C(=O)c2cc(C)oc2C)C3=N1`, for which the Potency result is “inactive”.
As for `COC(=O)CC=C[C@@H](C)[C@H](O)c1ccccc1Br`, the figure is 1900 nM (active); as for `CCOC(=O)CNC(=O)O[C@@H]1C(=O)c2cc(OC)ccc2O[C@H]1c1cccc(OC)c1`, “inactive”; as for `COc1cccc([C@@H]2Oc3ccc(OC)cc3[C@H](O)[C@@H]2O)c1`, “inactive”.
The same measure for `C[C@H]1Cc2c(COc3ccccc3)nc3c(c2CO1)CN(C(=O)c1cccnc1)CC3`: “inactive”; for `C=CCOC(=O)N[C@H](c1cccc(C(F)(F)F)c1)C(C(C)=O)C(C)=O`: “inactive”; for `CCN1C(=O)NC(c2cccc(C(F)(F)F)c2)C(C(=O)OC)=C1C` (stereo not given): “inactive”.
With `CCN1C(=NCCc2cccnc2)N[C@H](CCc2ccccc2)[C@H](C(=O)OC)[C@H]1C`, the Potency entry was “inactive”.
With `COc1cc2c(c(OC)c1OC)C(c1ccccc1)(c1ccccc1)CC2NC(=O)C(F)(F)F` (stereo not given), the Potency is 2390 nM (active).
As to `COC(=O)C1=C[C@@H]([C@@H](C)[C@H](OC)c2ccccc2Br)[C@@H]2OCC[C@H]12`, the Potency result is “inactive”.
As for `CC(C)OC(=O)[C@H]1O[C@H](CCCCOCc2ccccc2)[C@@H](C)[C@H]2O[C@H]21`, the entry is “inactive”.
On to `COc1cccc([C@H]2Oc3ccc(OC)cc3C(=NO[C@H](C)CN3CCCc4nc(C)c(C)cc43)[C@H]2O)c1`, for which the Potency entry is “inactive”.
The same measure for `COC1=C[C@H](C(=O)NCCOC(C)=O)[C@H](C)[C@@H](c2ccccc2)CC1=O`: “inactive”.
The same measure for `CCCCC1=CC2=C(c3ccco3)C(=O)C(C)(OC(=O)c3ccc(OC)cc3)C(=O)C2=CN1CCCN(CC)CC` (stereo not given): “inactive”.
As for `COC(=O)N[C@H](CC(C)=O)c1cccs1`, the entry is “inactive”.
